# From the supplement of paper PMC13380429
# Unmarked numbers belong to inactive results.
# Test system: Vero E6 infected with SARS-CoV-2
# Assay: inhibition of SARS-CoV-2 cytopathic effect; higher = more antiviral protection, active = above 15
# Conditions: 48 h
Structure (SMILES),inhibition of SARS-CoV-2 cytopathic effect (1 nM),inhibition of SARS-CoV-2 cytopathic effect (8.33 nM),inhibition of SARS-CoV-2 cytopathic effect (100 nM),inhibition of SARS-CoV-2 cytopathic effect (833.33 nM),inhibition of SARS-CoV-2 cytopathic effect (10000 nM)
CCCCOc1ccc(CC(=O)NO)cc1 [bufexamac],0.27%,-0.68%,0.49%,0%,0.42%
COc1ccc(CCC(=O)c2c(O)cc(O[C@@H]3O[C@H](CO)[C@@H](O)[C@H](O)[C@H]3O[C@@H]3O[C@@H](C)[C@H](O)[C@@H](O)[C@H]3O)cc2O)cc1O [Neohesperidin dihydrochalcone (Nhdc)],-1.62%,-3.36%,-1.21%,0.9%,-1.64%
CNc1cc2[nH]c(=O)n(-c3ccc(NC(=O)NS(=O)(=O)c4ccc(Cl)s4)cc3)c(=O)c2cc1F [elinogrel],3.26%,1.24%,-3.68%,3.74%,-1.62%
O=C(/C=C/c1ccccc1)NCCO [brolitene],-0.76%,-1.09%,-0.6%,-2.74%,1.92%
CCOC(=O)c1ncc2[nH]c3ccc(OCc4ccccc4)cc3c2c1COC,2.48%,0.26%,0.32%,2.46%,-5.3%
CN[C@@H](C)C(=O)N[C@H](C(=O)N1CCC[C@H]1C(=O)Nc1snnc1-c1ccccc1)C1CCCCC1,0.62%,-0.64%,-0.23%,-0.79%,-5.99%
CC1(C)S[C@@H]2[C@H](NC(=O)C(C(=O)O)c3ccccc3)C(=O)N2[C@H]1C(=O)O (stereo not given in full) [carbenicillin],2.76%,1.83%,0.55%,2.42%,0.1%
CCc1cccc(CC)c1NC(=O)N1Cc2[nH]nc(NC(=O)c3ccc(N4CCN(C)CC4)cc3)c2C1,-4.07%,1.98%,1.34%,1.38%,-0.02%
CC(C)(O)[C@@H]1[C@H]2OC(=O)[C@@H]1[C@]1(O)C[C@H]3O[C@]34C(=O)O[C@H]2[C@]14C [picrotin],-0.34%,1.31%,1.26%,-0.13%,3.22%
CN(C)CCOC1=Cc2ccccc2Sc2ccc(Cl)cc21 [zotepine],3.4%,2.96%,4.34%,0.16%,-3.52%
CC1Sc2c(C(=O)O)c(=O)c3cc(F)c(N4CCNCC4)cc3n21 (stereo not given) [ulifloxacin],-1.7%,-1.36%,-3.62%,1.61%,-0.79%
CC[C@@]1(O)C(=O)OCc2c1cc1n(c2=O)Cc2cc3ccccc3nc2-1 [camptothecin],-1.27%,1.92%,-1.93%,-11.9%,-20.7%
Cc1cc(-c2nncc3c(C(C)(C)C)c(OCc4ncnn4C)nn23)no1,1.59%,-1.07%,0.62%,-3.08%,-1.02%
CCNC(=O)c1n[nH]c(-c2cc(Cl)c(O)cc2O)c1-c1ccc(OC)cc1,-4.03%,-4.15%,-2.27%,-3.38%,-0.29%
COC(=O)C1=CO[C@@H](O[C@@H]2O[C@H](CO)[C@@H](O)[C@H](O)[C@H]2O)[C@@H]2C(CO)=CC[C@H]12 [geniposide],-1.56%,-1.45%,-10.1%,-17%,-18.6%
O=C1c2cccc3c2[C@H](CCC3)CN1[C@@H]1CN2CCC1CC2 [palonosetron],-2.25%,-0.74%,-0.65%,-0.13%,-0.75%
COCC(=O)Nc1c(I)c(C(=O)NCC(O)CO)c(I)c(C(=O)N(C)CC(O)CO)c1I (stereo not given) [iopromide],-2.42%,-1.91%,-0.01%,-0.15%,0.66%
CCCC[P+](CCCC)(CCCC)Cc1ccc(NC(=O)[C@H](Cc2ccc3ccccc3c2)N/C(=N/C2CCCCC2)NC2CCCCC2)cc1,-1.29%,-0.27%,-4.22%,-4.62%,-2.72%
Cc1cc(NC(=O)C2=C(O)c3ccccc3S(=O)(=O)N2C)no1 [isoxicam],-3.86%,-3.12%,-4.12%,-2.59%,-0.72%

Structure (SMILES),inhibition of SARS-CoV-2 cytopathic effect (1 nM),inhibition of SARS-CoV-2 cytopathic effect (8.33 nM),inhibition of SARS-CoV-2 cytopathic effect (100 nM),inhibition of SARS-CoV-2 cytopathic effect (833.33 nM),inhibition of SARS-CoV-2 cytopathic effect (10000 nM)
CCN(CC)C(=O)N1CCN(C)CC1 [diethylcarbamazine],-4.87%,-4.75%,-2.46%,0.55%,-2.31%
CN(C)CCCCC(=O)Nc1ccc(NC(=S)NC(=O)c2ccc(C(C)(C)C)cc2)cc1 [tenovin-6],-2.53%,0.01%,-0.72%,4.3%,18% (active)
CN(C)CCCN1c2ccccc2Sc2ccc(C(F)(F)F)cc21 [triflupromazine],1.3%,-0.49%,-1.51%,1.78%,0.59%
COC1(C[S@@+]([O-])c2ccccc2)CCN(CCc2c[nH]c3ccc(F)cc23)CC1,1.49%,4.84%,3.16%,1.05%,-2.13%
C[C@H](c1ccc2ccc(OC3CCC(C(F)(F)F)CC3)c(C(F)(F)F)c2c1)N1C2CCC1CC(C(=O)O)C2 (stereo not given in full) [autotaxin-modulator-1],-1.22%,-0.49%,0.86%,0.12%,1.02%
C=C1/C(=C\C=C2/CCC[C@]3(C)[C@@H]([C@H](C)CCCC(O)(C(F)(F)F)C(F)(F)F)CC[C@@H]23)C[C@@H](O)C[C@@H]1O [falecalcitriol],-0.53%,0.41%,-1.28%,0.88%,-2.37%
Cc1cc(/C=C2\SC(=O)N(c3ccccc3)C2=O)c(C)n1-c1cccnc1,2.97%,-0.28%,1.31%,1.52%,2.29%
C[C@@H]1CC[C@H]2C(C)(C)[C@H]3C[C@@]12CC[C@@]3(C)O [cedrol],-1.18%,-3.1%,-1.28%,-1.1%,-1.09%
N[C@H](Cc1ccccc1)C(=O)O [D-phenylalanine],2.99%,-0.14%,2.52%,0.27%,0.05%
C#Cc1cncc([C@@H]2CCCN2C)c1 [altinicline],-3.46%,-2.16%,-1.9%,-2.32%,0.92%
CC[C@@]1(O)C(=O)OCc2c1cc1n(c2=O)Cc2c-1nc1cc(F)c(C)c3c1c2[C@@H](N)CC3 [exatecan-mesylate],-2.4%,-0.39%,-7.04%,-15.8%,-20.5%
COc1nc(C)cnc1NS(=O)(=O)c1cccnc1-c1ccc(-c2nnco2)cc1 [zibotentan],-2.02%,-0.17%,-0.98%,-3.56%,-1.47%
O=C(NCC(=O)N1CCCC1)Nc1ccc2cnccc2c1,-2.26%,0.25%,0.13%,1%,-1.4%
CNC(=O)Nc1ccc(-c2nc(N3CC4CCC(C3)O4)c3cnn(C4CCC5(CC4)OCCO5)c3n2)cc1,-1.21%,1.24%,0.34%,-0.87%,9.1%
Cn1cc(C(=O)OCC2CCN(CCNS(C)(=O)=O)CC2)c2ccccc21,-2.5%,4.63%,5.3%,6.93%,-0.18%
C[C@@H]1CC[C@@]2(OC1)O[C@H]1C[C@H]3[C@@H]4CC=C5C[C@@H](O[C@@H]6O[C@H](CO)[C@@H](O[C@@H]7O[C@@H](C)[C@H](O)[C@@H](O)[C@H]7O)[C@H](O)[C@H]6O[C@@H]6O[C@@H](C)[C@H](O)[C@@H](O)[C@H]6O)CC[C@]5(C)[C@H]4CC[C@]3(C)[C@H]1[C@@H]2C [dioscin],-2.63%,0.88%,-2.63%,0.22%,-12.2%
N[C@H]1C[C@@H]1c1ccc(-c2cccc(O)c2)cc1,1.62%,-1.45%,-0.41%,-1.63%,-0.24%
CCCCOc1c(C(=O)c2c(F)cc(C)cc2F)c[nH]c2nncc1-2,0.56%,-0.26%,0.08%,-0.55%,-3.38%
